Experimental findings from the supplement of paper PMC9135407 are described below.

Structures can show the parent of a compound that is named as a salt.

This assay has as its system primary human hepatic stellate cells (donor 1). The experiment in a line: ACTA2 mRNA fold change vs DMSO (normalised to PSMB2); higher = more ACTA2 expression. The note with it: 48 h. The method, then: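 Secondary qRT-PCR screen in primary human HSCs (donor 1), 384-well plates, with compounds dispensed in quadruplicate and incubated for 48 h. Cells-to-CT lysates were used for multiplexed TaqMan qPCR of ACTA2 or COL1A1 with PSMB2 as reference. Fold changes versus DMSO come from a linear model (Ct_gene ~ Ct_PSMB2 + plate + chemical). A hit is defined as COL1A1 and ACTA2 FC <0.5 (FDR <0.05) with PSMB2 between 0.2 and 2.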
With `Cc1nc(Nc2ncc(C(=O)Nc3c(C)cccc3Cl)s2)cc(N2CCN(CCO)CC2)n1` (33.3333 µM), the “ACTA2 mRNA fold change” value amounted to 0.192.

As for `CC(C)c1cc(-c2n[nH]c(=O)n2-c2ccc3c(ccn3C)c2)c(O)cc1O` [Ganetespib (STA-9090)] (33.3333 µM), the “ACTA2 mRNA fold change” value amounted to 0.605. On to `CC(C)c1ccc(C(=O)c2cccs2)c(SCCCCCCCCN(C)C)n1` (33.3333 µM), for which the “ACTA2 mRNA fold change” value worked out at 0.846.

For the compound `Cc1cccc(Nc2nc(-c3ccncc3)cs2)c1` (11.1 µM), the “ACTA2 mRNA fold change” value was 1.07. Next, `Clc1ccccc1CNCC1CCC(CNCc2ccccc2Cl)CC1` (stereo not given) (33.3333 µM): 0.0214. As to `O=C1NCN(c2ccccc2)C12CCN(CCCC(c1ccc(F)cc1)c1ccc(F)cc1)CC2` [Fluspirilene] (14.0333 µM), the “ACTA2 mRNA fold change” value was 1.03. Consider `CN1CCN(C2=Cc3ccccc3Oc3ccc(Cl)cc32)CC1` (33.3333 µM), for which the “ACTA2 mRNA fold change” value came out at 0.196.

In the case of `COC(=O)C[C@](O)(CCCC(C)(C)O)C(=O)O[C@@H]1C(OC)=C[C@]23CCCN2CCc2cc4c(cc2[C@H]13)OCO4` [Homoharringtonine] (33.3333 µM), the “ACTA2 mRNA fold change” value came to 0.0673. `NC(N)=NC(=O)c1nc(Cl)c(N2CCCCCC2)nc1N` [5-(N,N-hexamethylene)amiloride] (33.3333 µM): the “ACTA2 mRNA fold change” value turned out to be 0.0262. Consider `CC1(C)CC(=O)c2c(C(F)(F)F)nn(-c3ccc(C(N)=O)c(N[C@H]4CC[C@H](OC(=O)CN)CC4)c3)c2C1` (33.3333 µM), for which the “ACTA2 mRNA fold change” value was 0.967. On to `C#C[C@]1(O)CC[C@H]2[C@@H]3CCC4=Cc5oncc5C[C@]4(C)[C@H]3CC[C@@]21C` [Danazol] (33.3333 µM), for which the “ACTA2 mRNA fold change” value came out at 0.0332. On to `CNc1nccc(-c2cccnc2Oc2cc(C(=O)Nc3cccc(C(F)(F)F)c3)ccc2C)n1` (33.3333 µM), for which the “ACTA2 mRNA fold change” value was found to be 0.569. `CCCCCCCCCCCCCCCCn1cc[n+](Cc2ccccc2)c1C` (11.1 µM): the “ACTA2 mRNA fold change” value came to 0.0378.

For the compound `CCCCCCCCCCCCC/C=C/[C@@H](O)[C@H](CO)N(C)C` [N,N-Dimethylsphingosine] (3.33333 µM), the “ACTA2 mRNA fold change” value was 0.651. As to `O=C(Nc1ncc(SCCN2CCCC2)s1)[C@]1(c2ccc(S(=O)(=O)C3CC3)cc2)C[C@H]1C1CCCCC1` (11.1 µM), the “ACTA2 mRNA fold change” value came out at 0.00928.

`NC1(c2ccc(-c3nc4ccn5c(=O)[nH]nc5c4cc3-c3ccccc3)cc2)CCC1` (11.1 µM): the “ACTA2 mRNA fold change” value is 0.33. Regarding `C[C@@H]1CN(CCCn2c3ccccc3c3ccccc32)C[C@H](C)N1` [Rimcazole dihydrochloride] (33.3333 µM), the “ACTA2 mRNA fold change” value was 0.0478. Take `CCCCc1oc2ccccc2c1C(=O)c1cc(I)c(OCCN(CC)CC)c(I)c1` (33.3333 µM): the “ACTA2 mRNA fold change” value is 0.0284. Next, `CC#CCOC(=O)c1c(C)nc2sc3c(c2c1N)CCC(O)C3` (stereo not given) (33.3333 µM): 0.806; `CS(=O)(=O)CCNCc1ccc(-c2ccc3ncnc(Nc4ccc(OCc5cccc(F)c5)c(Cl)c4)c3c2)o1` (6.66667 µM): 1.05. `CCN1CCC(n2cc(CNc3cc(Cl)c4ncc(C#N)c(Nc5ccc(F)c(Cl)c5)c4c3)nn2)CC1` (33.3333 µM): the “ACTA2 mRNA fold change” value was found to be 0.0712.

Consider `COc1ccccc1OCCNCC(O)COc1cccc2[nH]c3ccccc3c12` (stereo not given) [Carvedilol] (33.3333 µM), for which the “ACTA2 mRNA fold change” value was determined as 0.0773. In the case of `C[C@@H](Oc1cc(-c2cnn(C3CCNCC3)c2)cnc1N)c1c(Cl)ccc(F)c1Cl` (11.1 µM), the “ACTA2 mRNA fold change” value was 0.15.

As to `COC(=O)N[C@H](C(=O)N1CCC[C@H]1c1ncc(-c2ccc(-c3ccc(-c4cnc([C@@H]5CCCN5C(=O)[C@@H](NC(=O)OC)C(C)C)[nH]4)cc3)cc2)[nH]1)C(C)C` (33.3333 µM), the “ACTA2 mRNA fold change” value amounted to 0.0331. With `CNCc1ccc(-c2[nH]c3cc(F)cc4c3c2CCNC4=O)cc1` (33.3333 µM), the “ACTA2 mRNA fold change” value is 0.864. Take `CCCSc1ccc2[nH]c(NC(=O)OC)nc2c1` [Albendazole] (33.3333 µM): the “ACTA2 mRNA fold change” value was determined as 0.173. On to `C[C@@H](CN1CCC(n2c(=O)[nH]c3cc(Cl)ccc32)CC1)NC(=O)c1ccc2ccccc2c1` (33.3333 µM), for which the “ACTA2 mRNA fold change” value is 0.045. Regarding `Cc1ccc(S(=O)(=O)/C=C/C#N)cc1` (33.3333 µM), the “ACTA2 mRNA fold change” value was 0.24. On to `C[C@H]1O[C@@H](O[C@H]2[C@@H](O)C[C@H](O[C@H]3[C@@H](O)C[C@H](O[C@H]4CC[C@@]5(C)[C@H](CC[C@@H]6[C@@H]5C[C@@H](O)[C@]5(C)[C@@H](C7=CC(=O)OC7)CC[C@]65O)C4)O[C@@H]3C)O[C@@H]2C)C[C@H](O)[C@@H]1O` [Digoxin] (33.3333 µM), for which the “ACTA2 mRNA fold change” value stood at 0.0126. Take `Cc1ccc(NC(=O)C(C)C)cc1C1CCN(Cc2ccc(Oc3ccc(F)c(F)c3)cc2)CC1` (33.3333 µM): the “ACTA2 mRNA fold change” value came to 0.0197. Regarding `COc1ccc(NS(=O)(=O)c2sc3ccc(Cl)cc3c2C)cc1N1CCNCC1` (33.3333 µM), the “ACTA2 mRNA fold change” value was 0.0163.

On to `Nc1ccc(C(=O)Nc2cccc(-c3nc(N4CCOCC4)c4oc5ncccc5c4n3)c2)cn1` (6.66667 µM), for which the “ACTA2 mRNA fold change” value is 1.8.

For the compound `Cc1cc(C(=O)Nc2cc(Nc3ccc4c(/C=C/c5ccccn5)n[nH]c4c3)ccc2F)n(C)n1` (33.3333 µM), the “ACTA2 mRNA fold change” value is 0.469. With `Cc1nc2ccc(-n3ncc(C(=O)c4cc5ccccc5[nH]4)c3N)cc2[nH]1` (33.3333 µM), the “ACTA2 mRNA fold change” value came to 0.785. `CCN(CC)CCOc1ccc(Cc2ccccc2)cc1` [DPPE fumarate] (33.3333 µM): the “ACTA2 mRNA fold change” value amounted to 0.397. For `CN(C)CCC(c1ccc(Br)cc1)c1ccccn1` (stereo not given) [Brompheniramine maleate] (33.3333 µM), the “ACTA2 mRNA fold change” value was 1.25. As to `CCCCCCCCc1ccc(CCC(N)(CO)CO)cc1` [Fingolimod (FTY720) HCl] (11.1 µM), the “ACTA2 mRNA fold change” value came out at 0.301. Regarding `CN1CCCN(C(c2ccccc2)c2ccc(Cl)cc2)CC1` (stereo not given) [Homochlorcyclizine dihydrochloride] (33.3333 µM), the “ACTA2 mRNA fold change” value turned out to be 0.0102. In the case of `Cc1cc(Nc2cc(N3CCN(C)CC3)nc(/C=C/c3ccccc3)n2)n[nH]1` (11.1 µM), the “ACTA2 mRNA fold change” value is 0.703. Take `COc1cc2ncn(-c3cc(OCc4ccccc4C(F)(F)F)c(C(N)=O)s3)c2cc1OC` (33.3333 µM): the “ACTA2 mRNA fold change” value is 0.333.
